This passage reports INHIBITION results from ChEMBL document CHEMBL4513216, “Probing the Open Global Health Chemical Diversity Library for Multistage-Active Starting Points for Next-Generation Antimalarials” (ACS Infect Dis, 2020).

The whole screen tested about 69,000 compounds, of which about 8,600 (12%) showed an effect of 50% or more. This excerpt belongs to a sample that is enriched for strong results.

The assay deals with Plasmodium berghei. The experiment in a line: Screen against P. berghei liver stage (PbLuc), transformed with Luciferase, at 10uM. The class given is functional, HepG2. Particulars: tested at 10 uM.
`NC1(C(=O)NCC2CCCN(Cc3ccccc3F)C2)CCCC1` (stereo not drawn): the INHIBITION was 42.4%.
The same measure for `Cc1ccc(CN2CCCC3(CCCC(=O)N3)C2)s1` (stereo not drawn): 21.1%; for `Cc1cnc(N2CCC3(CCCCN3C)C2)nc1` (stereo not drawn): -38.1%.
Turning to `CCCc1n[nH]c(C2CN(C(=O)c3cccc4[nH]ncc34)CCO2)n1` (stereo not drawn), the INHIBITION is on record as 33.3%.
The same measure for `c1cnnc(N2CCCC2CNCc2noc(C3CC3)n2)c1` (stereo not drawn): -29.8%; for `O=C(CN1CCCCC1Cn1cncn1)Nc1ccncc1` (stereo not drawn): 23.2%; for `CC(=O)N1CCC(Cc2nccnc2-c2c(C)n[nH]c2C)C1` (stereo not drawn): -14.1%.
On to `Cc1nnc(CN(C)C2CCN(Cc3nc4ccccc4n3C)C2)o1` (stereo not drawn), for which the INHIBITION amounted to -25.8%.
The same measure for `Cc1ccc(CN2CCOC(c3cnccn3)C2)s1` (stereo not drawn): 16.82%.
Consider `Cc1ccn(CCNC(=O)C2(C)CC(c3ccccc3)=NO2)n1` (stereo not drawn), for which the INHIBITION is listed as -3.94%.
The result for `COc1cccc(COCC(=O)N2CCN(S(C)(=O)=O)CC2)c1` reads 28.74%; that for `Cc1nc(CN2C(=O)CCC23CCN(Cc2ccco2)CC3)cs1`, 3.17%; that for `Fc1ccccc1CN1C[C@H](OCC2CCOCC2)[C@H]2OCCC[C@H]21`, -28.8%.
The same measure for `C/N=C1/c2cc3cc(OC)ccc3n2CCN1C`: 15.06%.
As for `CS(=O)(=O)C1(C(=O)NC2CCc3nccn3C2)CCCC1` (stereo not drawn), the INHIBITION came out at 74.8%.
With `CCN(Cc1ccc2c(c1)OCO2)S(=O)(=O)N(C)C(C)C`, the INHIBITION is -4.16%.
For `Cc1ccc(CNC(=O)CN2CCN(CCO)CC2)s1`, the INHIBITION turned out to be 5.64%.
Turning to `CC1CCCCN1C(=O)CCc1nnc(-c2ccccc2)o1` (stereo not drawn), the INHIBITION amounted to 51.5%.
Regarding `Cc1cnc(C(=O)N2CCC3(CC2)C(=O)NCCN3CC(C)C)cn1`, the INHIBITION is 26.5%.
The result for `COCCOCC(=O)Nc1ccc(F)cc1C` reads 55.4%; that for `CC(C)N1CCO[C@H]2CN(C(=O)c3ccoc3)C[C@H]21`, 38.7%; that for `COc1ccccc1CNc1c(O)c(=O)c1=O`, 21.7%.
The same measure for `Cc1cc(C2CCCN(CCc3ccc4c(c3)CCO4)C2)n[nH]1` (stereo not drawn): 90.2%.
The result for `COc1nn(C)c2c1CCCN(C(=O)c1ccccc1F)C2` reads 3.25%; that for `Cn1cc(CN2CCc3c(cnc(-c4ccccc4)c3C(=O)O)C2)cn1`, 23.3%; that for `Cn1cncc1C(=O)N1CCOC2(COCCN(CC3CC3)C2)C1` (stereo not drawn), -8.23%.
Regarding `Cc1ccc(CN2CC[C@H]3[C@H]2CCN3S(=O)(=O)C2CC2)s1`, the INHIBITION is recorded as 13.7%.
The same measure for `Cc1cc(C)n(CCC(=O)N2CCC(c3nc(C)no3)CC2)n1`: 47.4%; for `CC(C)CNC(=O)CNC(=O)c1nc(Cc2c(Cl)cccc2Cl)no1`: 41%; for `c1ccc2c(N3CCCCC3Cn3cncn3)ncnc2c1` (stereo not drawn): -11.1%.
Consider `CN1CCN(C(=O)[C@H]2CC[C@@H]3[C@@H](CCN3Cc3ccsc3)O2)CC1`, for which the INHIBITION is reported as 52%.
The same measure for `CC(=O)NCc1cc2n(n1)CCN(Cc1cc(-c3ccccc3)no1)C2`: 32.2%.
The result for `Cn1cc(CN2CCCN(C(=O)c3ccccn3)CC2)cn1` reads -13.35%.
The same measure for `CO[C@@H]1CN(c2ccccc2)S(=O)(=O)[C@@]12CCN(S(C)(=O)=O)C2`: 39.6%; for `COCCOc1ccnc(-c2noc([C@@H]3CCCN3CC3CC3)n2)c1`: 18.4%; for `Cc1nc2sccn2c1C(=O)N1CCc2[nH]cnc2C1`: 58.3%.
With `O=C(c1ccco1)N1CC[C@H]2C[C@@H](c3nccs3)O[C@@H]2C1`, the INHIBITION was -7.59%.
In the case of `Cc1cnc(NCC(C)(C)N2CCCCC2)nc1`, the INHIBITION is listed as 23.3%.
Regarding `CCc1[nH]c2c(CNc3nccc(N)n3)cc(C)cc2c1C`, the INHIBITION came to 37.4%.
The result for `Cc1ccc(-c2nnc([C@H]3CCN(C4CCC4)C3)o2)cc1` reads 4.07%; that for `COCCC(=O)N1C[C@@H](O)[C@H](N2CCN(c3ccccc3)CC2)C1`, 16.5%; that for `CC1CN(C)CCN1C(=O)Nc1nc(-c2ccc[nH]2)cs1` (stereo not drawn), 6.33%.
Regarding `Cc1nn(C)c(N2CCOCC2)c1CNCc1ccnc(N(C)C)c1`, the INHIBITION is 38.7%.
Take `Cc1cc(NC(=O)N2CCN(C)CC2C)n(C)n1` (stereo not drawn): the INHIBITION is 40.5%.
The result for `CSc1nc2ccsc2c(=O)n1CC(=O)NC1CCCC1` reads -58.7%; that for `CNC(=O)[C@@H]1C[C@@H](NC(=O)Cc2nonc2C)CN1Cc1sccc1C`, 51.5%; that for `c1cnnc(N2CCCC2CNc2ncnc3c2CCC3)c1` (stereo not drawn), -24.2%.
Regarding `Cc1nn(C)c2ncnc(N3CCCC(OCc4ccccn4)C3)c12` (stereo not drawn), the INHIBITION was determined as -46.6%.
Consider `CC(C)NC(=O)N1CCC2(CC(=O)N(c3cccc(F)c3)C2)C1` (stereo not drawn), for which the INHIBITION is reported as 7.65%.
In the case of `O=C(c1ccc2[nH]ccc2c1)N1Cc2nc(CN3CCCCC3)oc2C1`, the INHIBITION is on record as 50.7%.
The same measure for `c1cncc(-n2cnnc2CC2CCNCC2)c1`: 8.08%; for `Cc1ccsc1C(=O)N1Cc2ncn(C)c2C(COCC2CC2)C1` (stereo not drawn): 11.4%.
As for `CN(C)CC(=O)N1CCC2(CC1)COCCN(c1ncccn1)C2`, the INHIBITION amounted to -13.2%.
Consider `Clc1cccc(C[C@@H]2NCCC[C@@H]2Nc2cccc(Cl)c2)c1`, for which the INHIBITION worked out at 92.6%.
The same measure for `CN(C)c1ncnc2c1CCN(CC1CCOCC1)CC2`: 64.9%; for `Cc1ncnc2c1CCN(C(=O)c1ccncc1)CC2`: 19.5%; for `COCCN(Cc1ccccn1)C(=O)Nc1cccnc1-n1cccn1`: 9.4%.
The same measure for `COc1cccc(C(=O)N2CCN(C(=O)CCn3ccnc3)CC2)c1`: 55%; for `CCOc1ccc2[nH]c(=O)c(CN3CCCC(CO)(CO)C3)cc2c1`: -46.4%; for `CCCNC(=O)CN1CCC(NCc2csc(C(C)C)n2)CC1`: -16.8%.
On to `Cc1nc2ccccc2n1Cc1cc(C(=O)N(C)C2CCOCC2)no1`, for which the INHIBITION amounted to 37.3%.
Regarding `CCc1nccn1-c1cccc(C2CCCN2S(=O)(=O)N(C)C)n1` (stereo not drawn), the INHIBITION was 36.7%.
The result for `COc1cc(C(=O)NCC2CCCO2)nc2c(C)cc(F)cc12` (stereo not drawn) reads -14.8%; that for `Fc1ccc(CN2CCCn3cnc(COCC4CC4)c3C2)cc1`, 45.8%; that for `c1cncc(OCc2noc3c2CN(Cc2cccs2)CC3)c1`, -26.5%.
The result for `CC1(C)[C@@H]2CC=C(CN3CCCn4nc(C(=O)O)cc4C3)[C@H]1C2` reads 65.6%; that for `CN(Cc1ccc(F)cc1)CC1(O)CCN(C(=O)c2ccncc2)C1` (stereo not drawn), 27.8%; that for `COCC1CN(c2ccncn2)Cc2cnn(CC3CCCC3)c21` (stereo not drawn), 19.5%.
The result for `Cc1ccc(CN2CCC3(CC2)CN(c2ccccc2)C(=O)CO3)o1` reads 68.4%; that for `Cc1nc(C)n(C2CCCN(C(=O)CCn3ccnn3)C2)n1` (stereo not drawn), -10.3%.
On to `O=C(NCCCN1CCOCC1)c1ccc(-c2ccccc2)[nH]c1=O`, for which the INHIBITION is 41.4%.
Turning to `COc1ccc(OCC(=O)NS(=O)(=O)c2ccc(Br)s2)cc1`, the INHIBITION turned out to be 60.9%.
For the compound `c1ccc(COC[C@@H]2CCC[C@]23CN(Cc2nccs2)CCO3)nc1`, the INHIBITION is recorded as 74.2%.
Take `CN(C)C(=O)CN1C[C@H]2CN(Cc3cccc(F)c3)C(=O)[C@H]2C1`: the INHIBITION came to 25.2%.
For `c1cncc(-c2nnn3c2COCC(CNC2CCOCC2)C3)c1` (stereo not drawn), the INHIBITION came to 33.4%.
The result for `CCN1C(=O)CCCC12CCCN(C(=O)c1ccoc1C)C2` (stereo not drawn) reads 32.1%; that for `CC(C)(C)OC(=O)N1CCCc2ccc(NCc3ncc[nH]3)cc21`, 51.8%; that for `COc1ccc2oc(C(C)NC(=O)NCC(C)(C)C(N)=O)c(C)c2c1` (stereo not drawn), 42.3%.
For the compound `Cn1cnc2c1CCN(Cc1nc(-c3ccsc3)no1)C2`, the INHIBITION amounted to 52.7%.
The same measure for `CC(C)(C)OC(=O)N1CCN(c2ccc(F)cc2)CC1C(=O)O` (stereo not drawn): -5.8%.
The result for `COc1ccc(C(C)NCCc2ccc(NC(C)=O)cc2)c(OC)c1` (stereo not drawn) reads 1.56%.
The same measure for `Cc1nc(C)n(CC2CN(Cc3ccccc3OC(C)C)CCO2)n1` (stereo not drawn): 26.5%.
Take `Cn1nc(Br)c2c(NCCS(N)(=O)=O)ncnc21`: the INHIBITION worked out at 36.4%.
In the case of `Cc1cnc(CN(C)C2CCN(Cc3nccn3C)C2)o1` (stereo not drawn), the INHIBITION worked out at 13.3%.
The same measure for `CC(=O)N1CC2(CCCN2Cc2ccc(Cl)cc2)Cc2ccccc21` (stereo not drawn): 46.6%; for `Cc1nc(CN(C)S(=O)(=O)c2ccc(F)cc2Br)no1`: 18.9%; for `c1cncc(CN(Cc2ccc3c(c2)OCCO3)CC2CCCO2)c1` (stereo not drawn): -2.98%.
The result for `Cc1cnc(N2C[C@H]3CN(Cc4csc(C)n4)C(=O)[C@H]3C2)nc1` reads 31.4%.
For `CCc1nc(C(=O)N2CC(C(C)C)Nc3ccccc32)c[nH]1` (stereo not drawn), the INHIBITION is reported as 3.13%.
With `CN(C)CCCN(C)c1nccc(N2CCN[C@H]3CS(=O)(=O)C[C@H]32)n1`, the INHIBITION stood at 59.3%.
On to `O=C(Cc1ccsc1)N1Cc2nc(CN3CCCCC3)oc2C1`, for which the INHIBITION was 31.5%.
On to `CCc1nccn1-c1cccc(C2CCN(C(=O)COC)CC2)n1`, for which the INHIBITION is recorded as 20.8%.
In the case of `CCOCc1cnc2n1CCN(C(=O)C1=CCCC1)C2C` (stereo not drawn), the INHIBITION was 5.96%.
The result for `Cn1ccc(C(=O)N2C[C@@H]3CN(CC4CC4)CCO[C@@H]3C2)n1` reads 27.5%; that for `CCc1[nH]c2c(CNC(=O)C3CCN(C)C3)cc(C)cc2c1C` (stereo not drawn), 14.9%.
Regarding `CCn1cc(CNc2ccc(F)c(F)c2)cn1`, the INHIBITION worked out at -8%.
As for `CCNC(=O)C1CCN(c2cc(CC)nc3ccnn23)C1` (stereo not drawn), the INHIBITION is reported as 52.2%.
Regarding `c1ccc(-n2ccc(CN3CCOC(Cn4cncn4)C3)n2)cc1` (stereo not drawn), the INHIBITION is 7.08%.
The same measure for `Cn1cc(CN2C[C@@H]3CN(C(=O)c4cccn4C)CCO[C@@H]3C2)cn1`: 24.9%.
The result for `Cc1ncnc2c1CCN(CC1CCOC1)CC2` (stereo not drawn) reads 18.3%; that for `CN(C)[C@@H]1CCN(c2ncc(F)cn2)[C@H]1Cc1ccncc1`, -42.9%.
The result for `O=S(=O)(c1ccccc1)N1CCC2(CCCN2Cc2cccc(Cl)c2)C1` (stereo not drawn) reads 61.8%.
With `CCCn1cc(NC(=O)Nc2ccc(F)c(C(=O)NC)c2)cn1`, the INHIBITION is on record as 11.3%.
Regarding `COc1cccc(C2CCN(c3ccc4cc[nH]c4n3)C2)c1OC` (stereo not drawn), the INHIBITION worked out at 89.9%.
`NC(=O)Nc1cccc(C(=O)N(Cc2ccc(F)cc2)C2CC2)c1`: the INHIBITION worked out at 13.5%.
The same measure for `CN(Cc1ccc(F)cc1)C(=O)CN1CCOC(Cn2cccn2)C1` (stereo not drawn): -4.16%; for `Cc1ncnc2c1CCN(CC(=O)N(C)C)CC2`: 53%; for `C=Cn1cc(CN2CCc3nc(-c4cccnc4)nc(O)c3C2)c(C)n1`: 1.5%.
